{
  "source": "the supplement of paper PMC8728848",
  "binders": {"B1": {"name": "HFR-3 (Triticum aestivum) (protein)", "chain": "MKGLLLCALALAFAAVTTHAQLQSCPTRCGKQADGMECPNNLCCSKDGYCGLGVDYCSAGAGCQSGACYDNKICGAQANGTLCRNNHCCSSGGRCGYGREYCSNGCQGGPCWADLKCGHLDNGKLCPNNLCCSQYGYCGLGPEFCGTGCQNGACSTDKPCGNKANGAPCTNNYCCSQYGSCGLGKDYCGTGCQNGACN"}},
  "experiment_in_all_cases": "glycan array binding signal (z-score within array); higher = stronger binding",
  "details_in_all_cases": "glycan notation: IUPAC condensed, linker removed",
  "key": {"[1]": {"target": "Fuc(a1-2)Gal(b1-3)GalNAc(b1-3)Gal", "method_in_brief": "(§1)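 The binding signal is a Z-score computed within each array. Data were drawn from 3228 arrays in the Consortium for Functional Glycomics database, restricted to those with a known protein sequence. Scores were averaged over arrays of the same protein sequence at different concentrations or buffers, and over linkers, and negative values can be taken as non-binding.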"}, "[2]": {"target": "Fuc(a1-2)Gal(b1-3)[Fuc(a1-4)]GlcNAc(b1-3)[Fuc(a1-3)[Gal(b1-4)]GlcNAc(b1-6)]Gal(b1-4)Glc", "method_in_brief": "as §1"}, "[3]": {"target": "Fuc(a1-2)[GalNAc(a1-3)]Gal(b1-3)GalNAc(b1-3)Gal(a1-4)Gal(b1-4)Glc", "method_in_brief": "as §1"}, "[4]": {"target": "Fuc(a1-2)[GalNAc(a1-3)]Gal(b1-4)[Fuc(a1-3)]GlcNAc", "method_in_brief": "as §1"}, "[5]": {"target": "Fuc(a1-3)[Gal(b1-4)]Glc6S", "method_in_brief": "as §1"}, "[6]": {"target": "Fuc(a1-3)[Gal(b1-4)]GlcNAc(b1-6)GalNAc", "method_in_brief": "as §1"}, "[7]": {"target": "Gal(a1-3)Gal(b1-3)GlcNAc(b1-6)GalNAc", "method_in_brief": "as §1"}, "Gal(a1-3)Gal(b1-4)GlcNAc": {"target": "Gal(a1-3)Gal(b1-4)GlcNAc", "method_in_brief": "as §1"}, "[8]": {"target": "Gal(a1-3)Gal(b1-4)[Fuc(a1-3)]GlcNAc", "method_in_brief": "as §1"}, "Gal(a1-3)GalNAc": {"target": "Gal(a1-3)GalNAc", "method_in_brief": "as §1"}, "[9]": {"target": "Gal(a1-3)[Gal(a1-4)]Gal(b1-4)GlcNAc", "method_in_brief": "as §1"}, "Gal(a1-4)Gal(b1-4)Glc": {"target": "Gal(a1-4)Gal(b1-4)Glc", "method_in_brief": "as §1"}, "Gal(b1-3)Gal": {"target": "Gal(b1-3)Gal", "method_in_brief": "as §1"}, "Gal(b1-3)GalNAc(b1-3)Gal": {"target": "Gal(b1-3)GalNAc(b1-3)Gal", "method_in_brief": "as §1"}, "[10]": {"target": "Gal(b1-3)GalNAc(b1-4)Gal(b1-4)Glc", "method_in_brief": "as §1"}, "[11]": {"target": "Gal(b1-3)GlcNAc(b1-2)Man(a1-3)[Gal(b1-3)GlcNAc(b1-2)Man(a1-6)]Man(b1-4)GlcNAc(b1-4)[Fuc(a1-6)]GlcNAc", "method_in_brief": "as §1"}, "[12]": {"target": "Gal(b1-3)[GlcNAc(b1-6)]GalNAc", "method_in_brief": "as §1"}, "Gal(b1-4)GlcNAc": {"target": "Gal(b1-4)GlcNAc", "method_in_brief": "as §1"}, "[13]": {"target": "Gal(b1-4)GlcNAc(b1-2)Man(a1-3)[Gal(b1-4)GlcNAc(b1-2)Man(a1-6)][Gal(b1-4)GlcNAc(b1-4)]Man(b1-4)GlcNAc(b1-4)[Fuc(a1-6)]GlcNAc", "method_in_brief": "as §1"}, "[14]": {"target": "Gal(b1-4)GlcNAc(b1-2)Man(a1-6)Man(b1-4)GlcNAc(b1-4)GlcNAc", "method_in_brief": "as §1"}, "[15]": {"target": "Gal(b1-4)GlcNAc(b1-2)[Gal(b1-4)GlcNAc(b1-6)]Man(a1-6)[GlcNAc(b1-4)][Gal(b1-4)GlcNAc(b1-2)Man(a1-3)]Man(b1-4)GlcNAc(b1-4)GlcNAc", "method_in_brief": "as §1"}, "[16]": {"target": "Gal(b1-4)GlcNAc(b1-3)Gal(b1-4)GlcNAc(b1-3)Gal(b1-4)GlcNAc(b1-2)[Gal(b1-4)GlcNAc(b1-3)Gal(b1-4)GlcNAc(b1-3)Gal(b1-4)GlcNAc(b1-6)]Man(a1-6)[Gal(b1-4)GlcNAc(b1-3)Gal(b1-4)GlcNAc(b1-3)Gal(b1-4)GlcNAc(b1-2)Man(a1-3)]Man(b1-4)GlcNAc(b1-4)[Fuc(a1-6)]GlcNAc", "method_in_brief": "as §1"}, "[17]": {"target": "Gal(b1-4)GlcNAc(b1-3)[GlcNAc(b1-6)]Gal(b1-4)GlcNAc", "method_in_brief": "as §1"}, "Gal3S(b1-3)GalNAc": {"target": "Gal3S(b1-3)GalNAc", "method_in_brief": "as §1"}, "[18]": {"target": "Gal3S(b1-4)[Fuc(a1-3)]Glc6S", "method_in_brief": "as §1"}, "Gal4S6S(b1-4)GlcNAc": {"target": "Gal4S6S(b1-4)GlcNAc", "method_in_brief": "as §1"}, "GalNAc(b1-3)Gal": {"target": "GalNAc(b1-3)Gal", "method_in_brief": "as §1"}, "GalNAc(b1-4)GlcNAc": {"target": "GalNAc(b1-4)GlcNAc", "method_in_brief": "as §1"}, "[19]": {"target": "GalNAc(b1-4)GlcNAc(b1-2)Man(a1-3)[GalNAc(b1-4)GlcNAc(b1-2)Man(a1-6)]Man(b1-4)GlcNAc(b1-4)GlcNAc", "method_in_brief": "as §1"}, "Glc(b1-6)Glc": {"target": "Glc(b1-6)Glc", "method_in_brief": "as §1"}},
  "note": "About 410 targets per protein were measured; listed, in parts, are those with the strongest signals and a random draw of the rest.",
  "data": [
    {"binder": "B1", "values": [
      {"measurement": "glycan array binding signal (z-score)", "setting": "[1]", "value": -0.52},
      {"measurement": "glycan array binding signal (z-score)", "setting": "[2]", "value": -0.893},
      {"measurement": "glycan array binding signal (z-score)", "setting": "[3]", "value": -1.32},
      {"measurement": "glycan array binding signal (z-score)", "setting": "[4]", "value": -0.585},
      {"measurement": "glycan array binding signal (z-score)", "setting": "[5]", "value": -1.23},
      {"measurement": "glycan array binding signal (z-score)", "setting": "[6]", "value": -1.31},
      {"measurement": "glycan array binding signal (z-score)", "setting": "[7]", "value": -0.577},
      {"measurement": "glycan array binding signal (z-score)", "setting": "Gal(a1-3)Gal(b1-4)GlcNAc", "value": 0.079},
      {"measurement": "glycan array binding signal (z-score)", "setting": "[8]", "value": -0.409},
      {"measurement": "glycan array binding signal (z-score)", "setting": "Gal(a1-3)GalNAc", "value": 2.1},
      {"measurement": "glycan array binding signal (z-score)", "setting": "[9]", "value": 1.2},
      {"measurement": "glycan array binding signal (z-score)", "setting": "Gal(a1-4)Gal(b1-4)Glc", "value": 2.12},
      {"measurement": "glycan array binding signal (z-score)", "setting": "Gal(b1-3)Gal", "value": -0.289},
      {"measurement": "glycan array binding signal (z-score)", "setting": "Gal(b1-3)GalNAc(b1-3)Gal", "value": -0.312},
      {"measurement": "glycan array binding signal (z-score)", "setting": "[10]", "value": 2.24},
      {"measurement": "glycan array binding signal (z-score)", "setting": "[11]", "value": 0.089},
      {"measurement": "glycan array binding signal (z-score)", "setting": "[12]", "value": -0.111},
      {"measurement": "glycan array binding signal (z-score)", "setting": "Gal(b1-4)GlcNAc", "value": -0.853},
      {"measurement": "glycan array binding signal (z-score)", "setting": "[13]", "value": -0.212},
      {"measurement": "glycan array binding signal (z-score)", "setting": "[14]", "value": -0.488},
      {"measurement": "glycan array binding signal (z-score)", "setting": "[15]", "value": 1.51},
      {"measurement": "glycan array binding signal (z-score)", "setting": "[16]", "value": 2.51},
      {"measurement": "glycan array binding signal (z-score)", "setting": "[17]", "value": -0.381},
      {"measurement": "glycan array binding signal (z-score)", "setting": "Gal3S(b1-3)GalNAc", "value": 1.67},
      {"measurement": "glycan array binding signal (z-score)", "setting": "[18]", "value": 6.1},
      {"measurement": "glycan array binding signal (z-score)", "setting": "Gal4S6S(b1-4)GlcNAc", "value": 0.828},
      {"measurement": "glycan array binding signal (z-score)", "setting": "GalNAc(b1-3)Gal", "value": 1.25},
      {"measurement": "glycan array binding signal (z-score)", "setting": "GalNAc(b1-4)GlcNAc", "value": 2.48},
      {"measurement": "glycan array binding signal (z-score)", "setting": "[19]", "value": 0.738},
      {"measurement": "glycan array binding signal (z-score)", "setting": "Glc(b1-6)Glc", "value": -0.1}
    ]}
  ]
}
